Measurements published in PubChem BioAssay (EPA / NIEHS).
Calls of active or inactive are those of the source. Rule for the calls: active = hit-call score of the fitted dose curve at least 0.9, where 1 is the maximum; inactive = score below 0.9.

Experiment: APR_HepG2_CellCycleArrest_24hr: Apredica 24-hour HepG2 Assay for Cell Cycle Arrest (AID 2282905);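 note: cell cycle arrest scored as ratio of 2N to 4N nuclear DNA content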
Conditions: imaging, actives raise or lower the signal
Procedure: APR_HepG2_24hr is a cell-based, multiplexed-readout assay that uses HepG2, a human liver cell line, with measurements taken at 24 hours after chemical dosing in a 384-well plate.APR_HepG2_CellCycleArrest_24hr is one of 10 assay component(s) measured or calculated from the APR_HepG2_24hr assay. It is designed to make measurements of cell phenotype, a form of morphology reporter, as detected with fluorescence intensity signals by HCS Fluorescent Imaging technology.Data from the assay component APR_HepG2_CellCycleArrest_24hr was analyzed into 1 assay endpoint. This assay endpoint, APR_HepG2_CellCycleArrest_24hr, was analyzed with bidirectional fitting relative to DMSO as the negative control and baseline of activity. Using a type of morphology reporter, measures of all nuclear dna for gain or loss-of-signal activity can be used to understand the signaling at the pathway-level as they relate to the gene . Furthermore, this assay endpoint can be referred to as a primary readout, because this assay has produced multiple assay endpoints where this one serves a signaling function. To generalize the intended target to other relatable targets, this assay endpoint is annotated to the cell cycle intended target family, where the subfamily is arrest.
Cells were treated with dimethyl sulfoxide (DMSO) as a solvent control at a final concentration of 0.5% v/v or with compounds in DMSO with a resulting final DMSO concentration of 0.5% v/v. Compound treatment was done at concentrations of 0.39, 0.78, 1.56, 3.12, 6.24, 12.5, 25, 50, 100, and 200 uM in duplicate on each plate. Cells were treated with compounds for 1, 24, or 72 hr. Carbonyl […] m-chloro-phenylhydrazone (CCCP) and taxol were used as positive controls for mitochondrial function and cytoskeletal stability, respectively; DMSO served as the negative control for this experiment. Cells were fixed by the direct addition of 50 uL formaldehyde in Hank's Balanced Salt Solution (HBSS) to a final concentration of 3.7%. After incubation in the fixation medium for 30 min at room temperature (293-298 K), cells were rinsed twice with HBSS and treated with cell permeabilization buffer (16 uL of 0.5% Triton X-100) for 10 min at room temperature (293-298 K) before labeling. For mitochondrial membrane potential and mitochondrial measurements, pre-fixed cells were incubated with 50 uL of MitoTracker Red CMXRos (Invitrogen) at a concentration of 250 nM for 30 min before fixation. In the remaining cases, post-fixed cells were labeled by incubation with a multiplexed mixture of primary antibodies in HBSS for 60 min at room temperature (293-298 K) to detect immunoreactivity of c-Jun (1:500), phospho-histone H3 (1:100), phospho-histone H2A.x (1:200), p53 (1:400), alpha-tubulin (1:200) and Hoechst 33342 (2 ug/mL). Cells were labeled for multiplexed imaging on two separate plates: a) Hoechst 33342, MitoTracker Red, phospho-histone H3, and alpha-tubulin, and b) Hoechst 33342, phospho-histone H2A.x, and c-Jun. A final rinse with HBSS (50 uL) was performed before analysis. The primary and secondary antibodies for the proteins were phospho-histone H3 (rabbit anti-phospho-histone H3 and FITC-donkey anti-rabbit IgG), phospho-histone H2A.x (mouse anti-phospho-histone H2A.x and FITC-donkey anti-mouse IgG), c-Jun (rabbit anti-phospho-c-Jun and Cy3-donkey anti-rabbit IgG), p53 (sheep anti-p53 and Cy5-donkey anti-sheep IgG), alpha-tubulin (mouse anti-alpha-tubulin and Cy5-donkey anti-mouse IgG). These antibodies are available as the CellCiphr HepG2 assay kit (Millipore).Digital images of each well were captured using a Cellomics ArrayScan VTI (Thermo Scientific Cellomics) (0.8 NA objective, 0.63x optical coupler, and XF-93 filter set) at 20x magnification. The images were acquired using the autofocus feature of the ArrayScan instrument, which entails the following steps. First, the camera focuses on channel 1 (Hoechst 33342), where nuclei are identified. Second, a Z offset of 1 um is used for capturing mitochondria (MitoTracker Red). […]

SMILES | AC50 | outcome
COc1cccc2c1C(=O)c1c(O)c3c(c(O)c1C2=O)C[C@@](O)(C(=O)CO)C[C@@H]3O[C@H]1C[C@H](N)[C@H](O)[C@H](C)O1 | 4.04 µM (active) | 
NCC1(Cc2noc(=O)[nH]2)CCCCC1 |  | inactive
CC(CO)OC(C)CO (stereo not given) (tested in a mixture with another compound) |  | inactive
CC(=O)C(C)=CC1C(C)=CCCC1(C)C (stereo not given) |  | inactive
O=c1c(O)c(-c2ccc(O)c(O)c2)oc2cc(O)cc(O)c12 | 58.4 µM (active) | 
CC(C)(C)c1cc(O)c(C(C)(C)C)cc1O |  | inactive
C=CCc1ccc(O)c(OC)c1 |  | inactive
CNC(=O)[C@H]1O[C@@H](n2cnc3c(NCc4cc(Cl)ccc4OCc4cc(C)no4)ncnc32)[C@H](O)[C@@H]1N |  | inactive
c1cc(-c2ccncc2)ccn1 |  | inactive
CC=Cc1ccc(O)c(OC)c1 | 105 µM (active) | 
O=c1[nH]cc(F)c(=O)[nH]1 | 1.06 µM (active) | 
OC[C@@H](O)[C@@H](O)[C@H](O)[C@H](O)CO |  | inactive
Nc1nc(N)c2nc(CNc3ccc(C(=O)N[C@@H](CCC(=O)O)C(=O)O)cc3)cnc2n1 |  | inactive
Oc1ccc2c(c1)OC[C@@H](N1CCC(O)(c3ccc(F)cc3)CC1)[C@H]2O |  | inactive
CCCCCCCCCCCCCO |  | inactive
CCCCCCCCCCC |  | inactive
Cc1nc(-c2ccc3c(c2)CCN(CCC2CCC(NC(=O)/C=C/c4ccc(F)cc4)CC2)CC3)no1 (stereo not given) |  | inactive
COCCOC[C@H](CC1(C(=O)NC2CCC(C(=O)O)CC2)CCCC1)C(=O)Oc1ccc2c(c1)CCC2 (stereo not given in full) |  | inactive
CCCCc1ccc2c(n1)[C@@H](c1ccc(OC)cc1C[C@H](C)C(=O)O)[C@H](C(=O)O)[C@H]2c1ccc2c(c1)OCO2 |  | inactive
CN[C@H]1CC[C@@H](c2ccc(Cl)c(Cl)c2)c2ccc(S(N)(=O)=O)cc21 |  | inactive

SMILES | AC50 | outcome
CCCCCCCCCCO |  | inactive
CC1(C)CC(N=C=O)CC(C)(CN=C=O)C1 (stereo not given) |  | inactive
CC1=C(/C=C/C(C)=C/C=C/C(C)=C/CO)C(C)(C)CCC1 |  | inactive
COc1cc(S(=O)(=O)O)c(C)cc1N=Nc1c(O)ccc2cc(S(=O)(=O)O)ccc12 |  | inactive
CC(=O)OC/C=C(\C)CCC=C(C)C |  | inactive
C[Si]1(C)O[Si](C)(C)O[Si](C)(C)O[Si](C)(C)O1 |  | inactive
Cc1ccc2ncccc2c1 |  | inactive
CCNc1cccc(C)c1 |  | inactive
O=C(O)CCCCC(=O)O |  | inactive
Cc1ccc(C)c(C)c1 |  | inactive
CC(C)c1ccc(C(=O)N=C(N)N)cc1S(C)(=O)=O |  | inactive
CN1CCCC1=O |  | inactive
CCCCCCCC=O |  | inactive
NCCO |  | inactive
Nc1ccc(S(=O)(=O)c2ccc(N)cc2)cc1 |  | inactive
CCCCCC(=O)O |  | inactive
NC(=O)Cn1c(=O)cc(CCN2CCN(c3nccc4sccc34)CC2)c2ccc(F)cc21 |  | inactive
Cc1cccc([N+](=O)[O-])c1C |  | inactive
NS(=O)(=O)c1cc2c(cc1Cl)NCNS2(=O)=O |  | inactive
Cc1ccc(Cl)cc1 |  | inactive
